In PubChem BioAssay (NCI):
The panel holds about 83,000 compounds, 20% with a hit somewhere; the sample as a whole holds those more often.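 The test compound was applied at a single concentration to cells in 96-well plates for 48 hours, and percent growth was recorded.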 Activity calls are given as the source filed them. How the source made its calls: active means growth percent below 10; inactive means the rest.

Assays:
Experiment in all cases: NCI-60 one-dose screen, 48 h (100 = growth as untreated, 0 = no growth, -100 = all killed)
Settings in all cases: 10 µM unless noted
SK-MEL-2 melanoma = tested on: SK-MEL-2 melanoma
EKVX NSCLC = tested on: EKVX NSCLC
SN12C renal = tested on: SN12C renal
UO-31 renal = tested on: UO-31 renal
TK-10 renal = tested on: TK-10 renal
ACHN renal = tested on: ACHN renal
CAKI-1 renal = tested on: CAKI-1 renal
A498 renal = tested on: A498 renal
CCRF-CEM leukemia = tested on: CCRF-CEM leukemia
MOLT-4 leukemia = tested on: MOLT-4 leukemia

Measured: growth

Clc1cc(Cl)c(Cl)c(-c2nnc(SCc3ccncc3Br)o2)c1
inactive: SK-MEL-2 melanoma 91.8% | EKVX NSCLC 84.5% | SN12C renal 92.3% | UO-31 renal 67.4% | TK-10 renal 117% | ACHN renal 94.4% | CAKI-1 renal 65.8% | A498 renal 94.8% | CCRF-CEM leukemia 77.1% | MOLT-4 leukemia 75.1%

CC(=O)c1c(C)nc(SCC(=O)Nc2cccc(O)c2)n1-c1ccc(Cl)cc1
inactive: SK-MEL-2 melanoma 104% | EKVX NSCLC 96.4% | SN12C renal 83.8% | UO-31 renal 86.3% | TK-10 renal 107% | ACHN renal 107% | CAKI-1 renal 90.6% | A498 renal 91.9% | CCRF-CEM leukemia 96% | MOLT-4 leukemia 95.4%

Cc1ccc(NC(=O)c2sc3nc(C)c(Br)c(C)c3c2N)cc1
inactive: SK-MEL-2 melanoma 82.6% | EKVX NSCLC 61.9% | SN12C renal 70.5% | UO-31 renal 65.4% | TK-10 renal 50.7% | ACHN renal 34.5% | CAKI-1 renal 74.3% | A498 renal 76.5% | CCRF-CEM leukemia 94.7% | MOLT-4 leukemia 90%

O=C1c2ccc3c4c5ccc(c24)C(=O)N1CCCOCCCCOCCCNCc1ccc(cc1)CNCCCOCCCCOCCCN(C3=O)C5=O
inactive: UO-31 renal 64.7% | TK-10 renal 21.6% | A498 renal 93.7%
active: SK-MEL-2 melanoma -35.8% | EKVX NSCLC -63.1% | SN12C renal -82.9% | ACHN renal -65.7% | CAKI-1 renal -1.05% | CCRF-CEM leukemia -0.763% | MOLT-4 leukemia -12.3%

COC(=O)CC[C@@H]1O[C@@H](c2cccc(C(F)(F)F)c2)[C@@H](O)[C@H]1O
inactive: SK-MEL-2 melanoma 103% | EKVX NSCLC 97.7% | SN12C renal 106% | UO-31 renal 92.9% | TK-10 renal 98.9% | ACHN renal 103% | CAKI-1 renal 94% | A498 renal 106% | CCRF-CEM leukemia 109% | MOLT-4 leukemia 104%

O=C(O)CCCN1C(=O)/C(=C/c2cn(-c3ccccc3)nc2-c2ccc([N+](=O)[O-])cc2)SC1=S
inactive: SK-MEL-2 melanoma 77.6% | EKVX NSCLC 67% | SN12C renal 50% | UO-31 renal 40.2% | TK-10 renal 78.2% | ACHN renal 56.8% | CAKI-1 renal 65.1% | A498 renal 88.2% | CCRF-CEM leukemia 27.6% | MOLT-4 leukemia 54.5%

Cc1ccc(C(=O)c2ccc(CC(=O)N/N=C/c3ccccc3O)n2C)cc1
inactive: SK-MEL-2 melanoma 89.6% | EKVX NSCLC 82.8% | SN12C renal 89.8% | UO-31 renal 40.6% | TK-10 renal 85.1% | ACHN renal 53.2% | CAKI-1 renal 64.5% | A498 renal 82% | CCRF-CEM leukemia 54.1% | MOLT-4 leukemia 74%

O=S(=O)(NCCCNc1nccc(-c2c(-c3ccc(F)c(O)c3)nc3sccn23)n1)c1ccccc1
inactive: SK-MEL-2 melanoma 24.9% | EKVX NSCLC 106% | SN12C renal 59% | UO-31 renal 31.1% | TK-10 renal 120% | ACHN renal 52.3% | CAKI-1 renal 55.9% | A498 renal 104% | CCRF-CEM leukemia 38.2% | MOLT-4 leukemia 50.9%

Nc1c(C(=O)Nc2ccccc2C(F)(F)F)sc2nc3c(cc12)CCC3
inactive: SK-MEL-2 melanoma 102% | EKVX NSCLC 97.1% | SN12C renal 101% | UO-31 renal 98% | TK-10 renal 89.9% | ACHN renal 99.6% | CAKI-1 renal 101% | A498 renal 95.1% | CCRF-CEM leukemia 101% | MOLT-4 leukemia 88.1%

O=C(Nc1nc2cc(C(=O)N3CCN(C(c4ccccc4)c4ccccc4)CC3)ccc2o1)c1ccc(NC2CCCCC2)c([N+](=O)[O-])c1
inactive: SK-MEL-2 melanoma 90.8% | EKVX NSCLC 52.5% | SN12C renal 53.8% | UO-31 renal 66.5% | TK-10 renal 84.5% | ACHN renal 47% | CAKI-1 renal 54.5% | A498 renal 76.2% | CCRF-CEM leukemia 28.3% | MOLT-4 leukemia 47.9%

Cc1cc(=O)n(C(=O)Nc2ccccc2Cl)c2cc(O)ccc12
inactive: SK-MEL-2 melanoma 118% | EKVX NSCLC 108% | SN12C renal 98.5% | UO-31 renal 76.9% | TK-10 renal 101% | ACHN renal 100% | CAKI-1 renal 92.3% | A498 renal 109% | CCRF-CEM leukemia 93.9% | MOLT-4 leukemia 110%

CCCCNC(=O)Oc1ccc(/C(=C(/C)Cc2ccc(OC)cc2)c2ccc(OCCN3CCCC3)cc2)cc1
inactive: SK-MEL-2 melanoma 85.2% | EKVX NSCLC 67.6% | SN12C renal 72.6% | UO-31 renal 53.5% | TK-10 renal 81.2% | ACHN renal 91.9% | CAKI-1 renal 70.5% | A498 renal 59.6% | CCRF-CEM leukemia 46% | MOLT-4 leukemia 34.4%

N#Cc1nc(-c2ccc(F)cc2)oc1S(=O)(=O)N1CCOCC1
inactive: SK-MEL-2 melanoma 83.6% | EKVX NSCLC 96.2% | SN12C renal 82.1% | UO-31 renal 82% | CAKI-1 renal 78.5% | A498 renal 128%
active: TK-10 renal -80.9% | ACHN renal -99.9% | CCRF-CEM leukemia 3.08% | MOLT-4 leukemia -5.27%

O=C(/C=C/c1ccccc1)Nc1ncc(Cc2ccccc2Cl)s1
inactive: SK-MEL-2 melanoma 25.7% | EKVX NSCLC 38.2% | SN12C renal 37.2% | UO-31 renal 39.2% | TK-10 renal 44.6% | ACHN renal 33.3% | CAKI-1 renal 26.2% | CCRF-CEM leukemia 15.9% | MOLT-4 leukemia 34.2%
active: A498 renal -6.96%

NC(=O)c1cccc(-n2ccc3cc(NC(=O)c4ccc(N5CCOCC5)c(C(F)(F)F)c4)ccc32)n1
inactive: SK-MEL-2 melanoma 71% | EKVX NSCLC 47.8% | SN12C renal 73.5% | UO-31 renal 36.5% | TK-10 renal 86.9% | ACHN renal 46.6% | CAKI-1 renal 39.7% | A498 renal 15.7% | CCRF-CEM leukemia 34.4% | MOLT-4 leukemia 52.5%

COc1cc2c(c(OC)c1OC)CCC(c1cccc(NC(=O)c3ccc(Br)cc3)c1)O2 (stereo not given)
inactive: SK-MEL-2 melanoma 87.4% | EKVX NSCLC 77.2% | SN12C renal 85.7% | UO-31 renal 66.6% | TK-10 renal 89.9% | ACHN renal 91.2% | CAKI-1 renal 90.3% | A498 renal 69.3% | CCRF-CEM leukemia 67% | MOLT-4 leukemia 41.1%

O=C(Nc1ccc(Oc2cccc(Cl)c2)c(Cl)c1)c1cccnc1
inactive: SK-MEL-2 melanoma 44.1% | EKVX NSCLC 50.9% | SN12C renal 43.4% | UO-31 renal 44.1% | TK-10 renal 59.8% | ACHN renal 41.7% | CAKI-1 renal 30.6% | CCRF-CEM leukemia 17.5% | MOLT-4 leukemia 37.4%
active: A498 renal -3.1%

C=CC(=O)N1CCN(c2cccc(Oc3nccc(Nc4nnc(-c5ccc(Br)cc5)s4)n3)c2)CC1
inactive: SK-MEL-2 melanoma 54.7% | EKVX NSCLC 93.9% | SN12C renal 78.7% | UO-31 renal 66.7% | TK-10 renal 111% | ACHN renal 72.9% | CAKI-1 renal 38.9% | A498 renal 79.7% | CCRF-CEM leukemia 69.5% | MOLT-4 leukemia 70.6%

Nc1nc2ccccc2c2c1S(=O)(=O)c1ccc(Cl)cc1C2=O
inactive: SK-MEL-2 melanoma 42% | EKVX NSCLC 48.2% | SN12C renal 11.4% | TK-10 renal 16.6% | ACHN renal 17.8% | CAKI-1 renal 19% | A498 renal 56.9%
active: UO-31 renal -15.2% | CCRF-CEM leukemia -10.3% | MOLT-4 leukemia 3.11%

CC/C=C\C[C@H](O)C/C=C1/C(=O)C=C[C@@H]1C/C=C\CCCC(=O)N(C)C
active: SN12C renal -9.16% | UO-31 renal -81.3% | TK-10 renal -6.21% | ACHN renal -85% | CAKI-1 renal -9.48% | CCRF-CEM leukemia 0.876% | MOLT-4 leukemia 6.69%
inactive: SK-MEL-2 melanoma 29% | EKVX NSCLC 22.9% | A498 renal 50.2%

NC(=O)c1c(NC(=O)c2ccc3ccccc3c2)sc2c1CCC(=O)C2
inactive: SK-MEL-2 melanoma 103% | EKVX NSCLC 86.2% | SN12C renal 50.5% | UO-31 renal 27.3% | TK-10 renal 95.7% | ACHN renal 34.2% | CAKI-1 renal 16.3% | A498 renal 95.2% | CCRF-CEM leukemia 15% | MOLT-4 leukemia 36.6%

COc1cc2cc(NCc3cccc(Cl)c3)nc(C)c2cc1OC
active: A498 renal 7.63%
inactive: SK-MEL-2 melanoma 38.6% | EKVX NSCLC 60% | SN12C renal 44.6% | UO-31 renal 36% | TK-10 renal 45.9% | ACHN renal 43.5% | CAKI-1 renal 52% | CCRF-CEM leukemia 27.5% | MOLT-4 leukemia 30.4%

O=C(O)CCN1C(=O)/C(=C/C(Cl)=C/c2ccccc2)SC1=S
active: ACHN renal -65.3% | CCRF-CEM leukemia 1.73%
inactive: SK-MEL-2 melanoma 43.7% | EKVX NSCLC 39.1% | SN12C renal 11.9% | UO-31 renal 35.8% | TK-10 renal 49.7% | CAKI-1 renal 23.8% | A498 renal 43.5% | MOLT-4 leukemia 10.6%

CCOC(=O)c1nn(-c2ccc(S(N)(=O)=O)cc2)c2nc(C)cc(=O)n12
inactive: SK-MEL-2 melanoma 109% | EKVX NSCLC 104% | SN12C renal 96.7% | UO-31 renal 86.1% | TK-10 renal 94.7% | ACHN renal 108% | CAKI-1 renal 90.8% | A498 renal 88.3% | CCRF-CEM leukemia 105% | MOLT-4 leukemia 119%

COc1ccc(F)cc1/C=C/C(=O)/C=C(/C=C/c1cc(F)ccc1OC)OB(F)F
inactive: SK-MEL-2 melanoma 84.1% | EKVX NSCLC 71.3% | TK-10 renal 32.9% | CAKI-1 renal 28.7% | A498 renal 108%
active: SN12C renal 8.78% | UO-31 renal -9.88% | ACHN renal 2.25% | CCRF-CEM leukemia -14.7% | MOLT-4 leukemia -16.5%

COc1cc(-c2nccc3[nH]c(-c4ccc5cc[nH]c5c4)nc23)cc(OC)c1OC
active: ACHN renal 2.78% | A498 renal -2.61% | CCRF-CEM leukemia 5.28%
inactive: SK-MEL-2 melanoma 15.2% | EKVX NSCLC 30.9% | SN12C renal 30.9% | UO-31 renal 13.6% | TK-10 renal 10.7% | CAKI-1 renal 29.7% | MOLT-4 leukemia 18.5%

CC/C(=C(/c1ccc(Cl)cc1)c1ccc(OCCN(C)C)cc1)c1ccc(Cl)cc1
inactive: SK-MEL-2 melanoma 80.9% | EKVX NSCLC 73.7% | SN12C renal 81.3% | UO-31 renal 64.3% | TK-10 renal 77.8% | ACHN renal 83.9% | CAKI-1 renal 60.4% | A498 renal 59% | CCRF-CEM leukemia 62.5% | MOLT-4 leukemia 58.2%
